# Legend:
# Assay in all cases: DAPPL (digital affinity profiling via proximity ligation, sequencing); 10 mM Tris-HCl pH 7.5, 50 mM NaCl, 1 mM DTT, 4% glycerol, room temperature, 30 min; GST-TFs on glutathione beads, 16-mer random dsDNA library, 0.1% formaldehyde crosslink after washing; high values mean tight binding
# FLI1 = target: T1, FLI1 (Homo sapiens, UniProt Q01543 1-452); settings: protein: recombinant; tags: N-terminal GST; dsDNA, one strand shown
# T1 sequence: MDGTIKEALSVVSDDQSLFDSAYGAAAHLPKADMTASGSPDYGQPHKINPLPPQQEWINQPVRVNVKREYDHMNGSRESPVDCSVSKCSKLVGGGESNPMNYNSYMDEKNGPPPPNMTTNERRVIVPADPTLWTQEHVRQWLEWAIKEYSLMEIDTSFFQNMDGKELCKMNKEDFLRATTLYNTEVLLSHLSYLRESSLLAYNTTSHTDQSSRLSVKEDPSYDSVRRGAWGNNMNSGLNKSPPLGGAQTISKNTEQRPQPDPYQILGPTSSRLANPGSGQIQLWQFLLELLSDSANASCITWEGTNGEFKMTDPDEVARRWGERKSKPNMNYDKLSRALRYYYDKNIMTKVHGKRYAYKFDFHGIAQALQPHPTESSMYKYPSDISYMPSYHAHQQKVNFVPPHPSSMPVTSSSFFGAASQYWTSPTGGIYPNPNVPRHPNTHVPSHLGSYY
# Outline: (§1)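 Beads coated with glutathione captured GST-fused human transcription factors that had been expressed in yeast, and the factors were then given DNA barcodes and pooled with a tag-only sample. The pools were incubated with 200 nmole of a random double-stranded 16-mer DNA library in Tris/NaCl/DTT/glycerol buffer for 30 min at room temperature, washed, crosslinked with 0.1% formaldehyde and proximity-ligated with BsaI/T4 ligase at 37 °C for 1 h. PCR amplification and Illumina NextSeq500 sequencing came last. Binding signal is each hexamer's read frequency for a factor divided by its frequency for the tag-only sample.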
# SPI1 = SPI1 (Homo sapiens, UniProt P17947 1-270); settings: protein: recombinant; tags: N-terminal GST; dsDNA, one strand shown
# Outline: as §1
# ELK3 = target: T2, ELK3 (Homo sapiens, UniProt P41970 1-407); settings: protein: recombinant; tags: N-terminal GST; dsDNA, one strand shown
# T2 sequence: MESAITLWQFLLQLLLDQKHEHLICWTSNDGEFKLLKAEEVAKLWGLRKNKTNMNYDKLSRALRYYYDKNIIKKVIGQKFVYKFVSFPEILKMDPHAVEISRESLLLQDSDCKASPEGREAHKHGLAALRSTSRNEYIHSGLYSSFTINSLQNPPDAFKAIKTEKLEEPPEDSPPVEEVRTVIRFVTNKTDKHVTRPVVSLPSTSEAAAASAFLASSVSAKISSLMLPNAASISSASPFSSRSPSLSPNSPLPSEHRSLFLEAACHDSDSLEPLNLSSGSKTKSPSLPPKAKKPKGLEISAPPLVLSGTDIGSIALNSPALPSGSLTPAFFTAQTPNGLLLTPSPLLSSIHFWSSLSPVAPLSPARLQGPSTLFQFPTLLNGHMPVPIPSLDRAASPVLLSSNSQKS
# Outline: as §1
# ELF5 = target: T3, ELF5 (Homo sapiens, UniProt Q9UKW6-2 1-255); settings: protein: recombinant; tags: N-terminal GST; dsDNA, one strand shown
# T3 sequence: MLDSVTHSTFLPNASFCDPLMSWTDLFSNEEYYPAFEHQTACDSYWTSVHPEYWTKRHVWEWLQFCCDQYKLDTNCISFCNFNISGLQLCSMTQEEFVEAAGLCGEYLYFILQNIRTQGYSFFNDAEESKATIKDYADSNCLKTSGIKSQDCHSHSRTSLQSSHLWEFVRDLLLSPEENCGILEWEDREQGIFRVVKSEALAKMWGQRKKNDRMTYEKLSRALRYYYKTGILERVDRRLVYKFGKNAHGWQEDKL
# Outline: as §1
# HSF1 = HSF1 (Homo sapiens, UniProt Q00613 1-529); settings: protein: recombinant; tags: N-terminal GST; chain copies: 3; dsDNA, one strand shown
# Chain of HSF1 (Q00613 whole entry): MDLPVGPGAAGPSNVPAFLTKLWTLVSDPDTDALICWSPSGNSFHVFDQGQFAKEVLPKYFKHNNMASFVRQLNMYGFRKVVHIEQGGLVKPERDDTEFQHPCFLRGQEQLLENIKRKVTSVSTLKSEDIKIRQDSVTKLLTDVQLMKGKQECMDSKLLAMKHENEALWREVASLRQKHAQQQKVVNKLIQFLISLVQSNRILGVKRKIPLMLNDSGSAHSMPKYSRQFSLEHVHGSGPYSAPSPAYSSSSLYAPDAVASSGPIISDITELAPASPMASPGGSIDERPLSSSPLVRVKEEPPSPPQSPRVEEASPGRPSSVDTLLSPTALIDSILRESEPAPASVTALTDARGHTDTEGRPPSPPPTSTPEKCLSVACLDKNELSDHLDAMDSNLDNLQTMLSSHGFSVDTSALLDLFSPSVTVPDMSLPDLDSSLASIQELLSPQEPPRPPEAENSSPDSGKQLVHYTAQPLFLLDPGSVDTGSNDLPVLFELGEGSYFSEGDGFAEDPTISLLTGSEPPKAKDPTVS
# Outline: as §1
# SPIC = target: T4, SPIC (Homo sapiens, UniProt Q8N5J4 1-248); settings: protein: recombinant; tags: N-terminal GST; dsDNA, one strand shown
# T4 sequence: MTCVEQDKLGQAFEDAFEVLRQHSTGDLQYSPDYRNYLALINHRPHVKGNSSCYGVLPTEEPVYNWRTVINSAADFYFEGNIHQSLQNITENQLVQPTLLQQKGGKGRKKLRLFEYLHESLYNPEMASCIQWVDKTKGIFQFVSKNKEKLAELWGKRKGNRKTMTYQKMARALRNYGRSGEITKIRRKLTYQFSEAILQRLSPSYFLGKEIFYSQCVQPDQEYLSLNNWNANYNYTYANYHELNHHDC
# Outline: as §1
# CRX = CRX (Homo sapiens, UniProt O43186 1-299); settings: protein: recombinant; tags: N-terminal GST; dsDNA, one strand shown
# Chain of CRX (O43186 whole entry): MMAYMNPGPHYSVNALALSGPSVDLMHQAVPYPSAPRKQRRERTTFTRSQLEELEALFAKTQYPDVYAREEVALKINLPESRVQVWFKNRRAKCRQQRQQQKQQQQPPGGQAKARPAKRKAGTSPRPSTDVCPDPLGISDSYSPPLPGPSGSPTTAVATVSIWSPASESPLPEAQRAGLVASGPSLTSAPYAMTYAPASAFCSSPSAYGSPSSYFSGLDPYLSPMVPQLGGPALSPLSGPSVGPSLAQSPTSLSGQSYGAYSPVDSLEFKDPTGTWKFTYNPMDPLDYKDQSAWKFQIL
# Outline: as §1
Sequence,binding signal (FLI1),binding signal (SPI1),binding signal (ELK3),binding signal (ELF5),binding signal (HSF1),binding signal (SPIC),binding signal (CRX)
CACCGG,"1.11 fold enrichment (6-mer frequency, TF over GST control)","1.08 fold enrichment (6-mer frequency, TF over GST control)","1.16 fold enrichment (6-mer frequency, TF over GST control)","1.03 fold enrichment (6-mer frequency, TF over GST control)",,,
CGCCGG,"1.01 fold enrichment (6-mer frequency, TF over GST control)",,"1.08 fold enrichment (6-mer frequency, TF over GST control)","1.02 fold enrichment (6-mer frequency, TF over GST control)",,,
CCGCAG,"1.12 fold enrichment (6-mer frequency, TF over GST control)","1.11 fold enrichment (6-mer frequency, TF over GST control)","1.14 fold enrichment (6-mer frequency, TF over GST control)","1.04 fold enrichment (6-mer frequency, TF over GST control)",,,
CGTTTG,"1.05 fold enrichment (6-mer frequency, TF over GST control)",,"1 fold enrichment (6-mer frequency, TF over GST control)","1.1 fold enrichment (6-mer frequency, TF over GST control)",,,
CCCAAG,"1.09 fold enrichment (6-mer frequency, TF over GST control)","1.03 fold enrichment (6-mer frequency, TF over GST control)","1 fold enrichment (6-mer frequency, TF over GST control)",,,,
CTAGCG,,"1.15 fold enrichment (6-mer frequency, TF over GST control)",,"1.07 fold enrichment (6-mer frequency, TF over GST control)","1.3 fold enrichment (6-mer frequency, TF over GST control)","1.03 fold enrichment (6-mer frequency, TF over GST control)","1.06 fold enrichment (6-mer frequency, TF over GST control)"
AGAAAA,,"1.11 fold enrichment (6-mer frequency, TF over GST control)","1 fold enrichment (6-mer frequency, TF over GST control)","1.02 fold enrichment (6-mer frequency, TF over GST control)","2.39 fold enrichment (6-mer frequency, TF over GST control)","1.04 fold enrichment (6-mer frequency, TF over GST control)","1.27 fold enrichment (6-mer frequency, TF over GST control)"
TGGCGA,,"1.03 fold enrichment (6-mer frequency, TF over GST control)",,,"1.03 fold enrichment (6-mer frequency, TF over GST control)","1.08 fold enrichment (6-mer frequency, TF over GST control)",
TCAAGT,,"1.06 fold enrichment (6-mer frequency, TF over GST control)","1.13 fold enrichment (6-mer frequency, TF over GST control)",,"1.08 fold enrichment (6-mer frequency, TF over GST control)","1.12 fold enrichment (6-mer frequency, TF over GST control)","1.12 fold enrichment (6-mer frequency, TF over GST control)"
AGAAGT,,"1.24 fold enrichment (6-mer frequency, TF over GST control)","1.11 fold enrichment (6-mer frequency, TF over GST control)","1.1 fold enrichment (6-mer frequency, TF over GST control)","1.45 fold enrichment (6-mer frequency, TF over GST control)","1.19 fold enrichment (6-mer frequency, TF over GST control)",
CGGTTA,"1.05 fold enrichment (6-mer frequency, TF over GST control)","1 fold enrichment (6-mer frequency, TF over GST control)","1 fold enrichment (6-mer frequency, TF over GST control)","1.07 fold enrichment (6-mer frequency, TF over GST control)",,,
AGCGAT,,"1.07 fold enrichment (6-mer frequency, TF over GST control)","1.23 fold enrichment (6-mer frequency, TF over GST control)",,"1.1 fold enrichment (6-mer frequency, TF over GST control)","1.11 fold enrichment (6-mer frequency, TF over GST control)","1.29 fold enrichment (6-mer frequency, TF over GST control)"
CATTAA,,"1.04 fold enrichment (6-mer frequency, TF over GST control)",,,"1.36 fold enrichment (6-mer frequency, TF over GST control)","1.08 fold enrichment (6-mer frequency, TF over GST control)","1.92 fold enrichment (6-mer frequency, TF over GST control)"
TGACGG,"1.01 fold enrichment (6-mer frequency, TF over GST control)","1.02 fold enrichment (6-mer frequency, TF over GST control)",,"1.06 fold enrichment (6-mer frequency, TF over GST control)",,,
ATAATG,,"1.07 fold enrichment (6-mer frequency, TF over GST control)","1.22 fold enrichment (6-mer frequency, TF over GST control)","1.07 fold enrichment (6-mer frequency, TF over GST control)","1.25 fold enrichment (6-mer frequency, TF over GST control)","1.21 fold enrichment (6-mer frequency, TF over GST control)","1.52 fold enrichment (6-mer frequency, TF over GST control)"
TCACGG,"1.06 fold enrichment (6-mer frequency, TF over GST control)","1.01 fold enrichment (6-mer frequency, TF over GST control)","1 fold enrichment (6-mer frequency, TF over GST control)","1.13 fold enrichment (6-mer frequency, TF over GST control)",,,
CGAACG,,,,,"1.2 fold enrichment (6-mer frequency, TF over GST control)","1.11 fold enrichment (6-mer frequency, TF over GST control)",
CGTAAA,,"1.09 fold enrichment (6-mer frequency, TF over GST control)","1.17 fold enrichment (6-mer frequency, TF over GST control)","1.14 fold enrichment (6-mer frequency, TF over GST control)","1.17 fold enrichment (6-mer frequency, TF over GST control)","1.09 fold enrichment (6-mer frequency, TF over GST control)","1.15 fold enrichment (6-mer frequency, TF over GST control)"
GAGCTT,,,"1.02 fold enrichment (6-mer frequency, TF over GST control)",,"1.2 fold enrichment (6-mer frequency, TF over GST control)","1.09 fold enrichment (6-mer frequency, TF over GST control)","1.43 fold enrichment (6-mer frequency, TF over GST control)"
GACTTA,,,,,"1.34 fold enrichment (6-mer frequency, TF over GST control)","1.08 fold enrichment (6-mer frequency, TF over GST control)","1.93 fold enrichment (6-mer frequency, TF over GST control)"
AGGATG,"1.07 fold enrichment (6-mer frequency, TF over GST control)",,,"1.23 fold enrichment (6-mer frequency, TF over GST control)",,,
AGCAAA,,"1.04 fold enrichment (6-mer frequency, TF over GST control)","1.04 fold enrichment (6-mer frequency, TF over GST control)","1 fold enrichment (6-mer frequency, TF over GST control)","1.18 fold enrichment (6-mer frequency, TF over GST control)",,"1.05 fold enrichment (6-mer frequency, TF over GST control)"
TGGGAA,,"1.21 fold enrichment (6-mer frequency, TF over GST control)","1 fold enrichment (6-mer frequency, TF over GST control)","1.15 fold enrichment (6-mer frequency, TF over GST control)","1.05 fold enrichment (6-mer frequency, TF over GST control)","1.03 fold enrichment (6-mer frequency, TF over GST control)",
CCCCTA,,"1.08 fold enrichment (6-mer frequency, TF over GST control)","1.38 fold enrichment (6-mer frequency, TF over GST control)","1.1 fold enrichment (6-mer frequency, TF over GST control)","1.02 fold enrichment (6-mer frequency, TF over GST control)","1.25 fold enrichment (6-mer frequency, TF over GST control)","1.15 fold enrichment (6-mer frequency, TF over GST control)"
GGCTAA,,,"1.02 fold enrichment (6-mer frequency, TF over GST control)",,"1.15 fold enrichment (6-mer frequency, TF over GST control)","1.03 fold enrichment (6-mer frequency, TF over GST control)","1.61 fold enrichment (6-mer frequency, TF over GST control)"

# Reference: paper PMC7862700, “An all-to-all approach to the identification of sequence-specific readers for epigenetic DNA modifications on cytosine”
